Screens from PubChem.
CHO-K1 Ca antag – nonselective inhibitor or artifact in parental CHO-K1 cells; 360,000 compounds, 0.6% hits; ATP-induced calcium, Fluo-8 fluorescence; AID 602250; inhibition, % at 3 µM;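 active means inhibition above a per-plate cutoff, the plate's mean sample inhibition plus 3 SD, cut at about 24% in these data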;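 further: 0% = DMSO plus EC80 ATP and 100% = DMSO alone without ATP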
M1 ag – activates human CHRM1 receptor; P11229; CHO-K1 hM1, Fluo-8 calcium fluorescence, agonist mode; 0% DMSO, 100% acetylcholine EC100; activation, % at 3 µM; 360,000 compounds, 0.33% hits;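 active means activation above the run's mean compound activation plus 3 SD, cut at about 16% in these data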;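 further: peak over basal fluorescence ratio within a 140 s kinetic read after compound addition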
Target sequence (P11229 whole entry, looked up): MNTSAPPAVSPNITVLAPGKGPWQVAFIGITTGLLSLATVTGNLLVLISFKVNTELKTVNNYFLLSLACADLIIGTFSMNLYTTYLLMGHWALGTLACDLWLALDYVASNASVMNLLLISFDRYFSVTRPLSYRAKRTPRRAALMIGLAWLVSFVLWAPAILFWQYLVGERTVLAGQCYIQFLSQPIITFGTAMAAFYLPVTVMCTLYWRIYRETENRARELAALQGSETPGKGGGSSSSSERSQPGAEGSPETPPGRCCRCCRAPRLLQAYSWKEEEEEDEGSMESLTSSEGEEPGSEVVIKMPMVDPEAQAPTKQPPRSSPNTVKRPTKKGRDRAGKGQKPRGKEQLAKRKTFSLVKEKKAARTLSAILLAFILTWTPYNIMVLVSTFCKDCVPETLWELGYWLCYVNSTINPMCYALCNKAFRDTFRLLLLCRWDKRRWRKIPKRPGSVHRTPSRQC
M1 PAM parental – counter-screen for M1 PAMs: effect in parental CHO-K1 cells | 360,000 compounds, 0.02% hits | activation, % at 3 µM | AID 602247 | ATP EC20, Fluo-8 calcium fluorescence; 0% at ATP EC20, 100% at ATP max;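 active means activation above the run cutoff, the mean activation of all test compounds plus 3 SD, cut at about 40% in these data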;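 further: peak over basal fluorescence ratio in a 140 s read after ATP addition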
CHO-K1 Ca ag – nonselective activator or artifact in parental CHO-K1 cells; 360,000 compounds, 0.48% hits; Fluo-8 calcium fluorescence; scaled to maximal ATP response, vehicle zero; activation, % at 3 µM; AID 602248; in the data active means activation above about 15%;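 further: untransfected CHO-K1 host cells lacking M1 receptor as counterscreen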
M1 antag – human CHRM1 antagonism. P11229. CHO-K1 hM1, Fluo-8 calcium fluorescence, ACh EC80 antagonist. inhibition, % at 3 µM. 360,000 compounds, 1.3% hits. AID 588852;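 active means percent inhibition above its own plate's cutoff, namely the mean of that plate's compound wells plus 3 SD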;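 further: peak over basal fluorescence ratio during 140 s after agonist addition; 0% = ACh EC80 plus DMSO and 100% = DMSO alone without agonist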
M1 PAM – potentiates human M1 receptor response to acetylcholine; AID 588819; 360,000 compounds, 0.088% hits; activation, % at 3 µM; CHO-K1 hM1, Fluo-8 calcium fluorescence, ACh EC20; 0% = ACh EC20, 100% = maximal ACh; in the data active means activation above about 19%, passing the limit was not always enough
* marks the source's active call; other numbers are inactive results; / = no result shown. Rows were chosen to be rich in hits. Some 2.3% of all compounds tested hit in one or more screens of this group.

SMILES	CHO-K1 Ca antag	M1 ag	M1 PAM parental	CHO-K1 Ca ag	M1 antag	M1 PAM
COc1ccc(C(=O)C2CCN(C(=S)NCCc3ccccc3)CC2)cc1	-19	-3	23	6	-1	7
CCOC(=O)Cc1csc(NC(=O)c2sc3nc4c(C)cc(C)cc4cc3c2N)n1	-11	-1	11	2	32*	-20
Cc1ccc2cc(CCNS(=O)(=O)c3ccc(F)cc3)c(=O)[nH]c2c1C	-5	5	17	1	-15	8
Cc1cc(C)n(-c2nc3c(c(=O)[nH]c(=O)n3C)n2Cc2ccccc2)n1	25*	-3	-5	0	-3	1
Cc1ccc(-c2nn(CC(=O)N(C)C)c(=O)c3ccccc23)cc1S(=O)(=O)N(C)C	-31	-3	12	0	-50	21*
CCCCC(=O)Nc1ccc(C(=O)Nc2cccnc2)cc1	11	-3	-2	1	1	3
Cc1ccc(S(=O)(=O)n2c(C)nc3cc(C)ccc32)cc1	-10	-1	3	0	-2	1
CC(=O)N1c2ccc(S(=O)(=O)NCCc3ccccc3)cc2CC1C (stereo not drawn)	11	1	-3	10	29*	-14
Cc1ccccc1OCC(=O)OCC(=O)NCC1CCCO1 (stereo not drawn)	-5	-3	-12	-1	7	0
OC(COC(c1ccccc1)c1ccccc1)CN1CCCCC1 (stereo not drawn)	6	-7	0	0	-12	-4
CN1CCN(C(=O)/C(C#N)=C/c2ccc(F)cc2)CC1	-3	-2	-9	0	-6	3
CCc1nc(SCC(=O)c2cccs2)c2oc3ccccc3c2n1	26*	-2	-8	0	21	-9
Cc1c(CCOC(=O)C23CC4CC(CC(C)(C4)C2)C3)sc[n+]1Cc1ccccc1	12	-5	-4	-1	100*	-23
Cc1c(C(=O)N2CCN(S(=O)(=O)c3ccccc3F)CC2)oc2c(Cl)cccc12	-11	16*	5	1	1	20
CCCCC(=O)Nc1ccc(C(=O)NCc2ccncc2)cc1	25*	-5	4	0	-1	9
COc1ccccc1NC(=O)C(C)N(C)CC(=O)Nc1cccc2ccccc12 (stereo not drawn)	-18	0	10	1	-7	0
CC(=O)c1ccc(N2CCN(C(=O)c3cccs3)CC2)c(F)c1	-7	-2	12	6	-18	11
CCCCN(CC)CCCNC(=O)c1ccc(CS(=O)(=O)c2ccccc2C)o1	-13	-10	4	0	-2	-2
CCc1nc2ccccc2c(C(=O)OCC(=O)Nc2cccc(S(=O)(=O)N3CCOCC3)c2)c1C	15	-4	-6	3	28*	-9
Cc1noc(C)c1S(=O)(=O)Nc1ccc(C(=O)N2CCN(c3cccc(Cl)c3)CC2)cc1	1	3	-10	17*	17	-16
O=C(Nc1ccccc1)Nc1cc(Cl)cc(Cl)c1	24*	2	4	10	28	-12
COc1ccc(Cl)cc1Nc1cc(C)nc2nc(C)nn12	-3	0	10	1	-4	17
Cc1ccc(NC(=O)CSc2nc(O)c(Cc3ccccc3)c(=O)n2-c2ccccc2)cc1	8	-3	3	5	-2	6
CCN(C[C@H]1N[C@@](Cc2ccccc2)(C(=O)OC)[C@H]2C(=O)N(Cc3ccccc3)C(=O)[C@@H]12)C(=O)Nc1ccc(C(F)(F)F)cc1	31*	4	-15	7	22	-13
CCOc1ccc(CN2CCN(c3ncnc4scc(-c5ccccc5)c34)CC2)cc1	-9	22*	1	0	9	-6
SMILES	CHO-K1 Ca antag	M1 ag	M1 PAM parental	CHO-K1 Ca ag	M1 antag	M1 PAM
COc1ccc(-n2nc(C(=O)NCc3ccco3)c3ccccc3c2=O)cc1	-22	-2	13	1	-6	1
CCN1CCN(C2=CC3=CC(=C(C#N)C#N)CCC3CC2)CC1 (stereo not drawn)	78*	591*	-22	366*	101*	-25
CC1(C(=O)NCc2cccnc2)CCN1C(=O)Cc1cccs1 (stereo not drawn)	-7	-4	11	0	-8	6
Cc1cccc(NC(=O)CSCC(=O)N(CCC(C)C)c2c(N)n(Cc3ccccc3)c(=O)[nH]c2=O)c1	-4	-3	-1	0	-8	6
COC(=O)CCC(=O)N1CCOCCOCCOCC1	-2	-3	23	16*	-3	1
O=C(CN1C(=O)c2cccnc2Oc2ccc(Cl)cc21)NCCCc1ccccc1	2	2	15	9	30*	-9
O=C(OCCN1C(=O)c2cccc3c(N4CCOCC4)ccc(c23)C1=O)c1ccccc1Cl	23	15	-7	18*	44*	-24
COc1ccc(F)cc1S(=O)(=O)NC1CC(C)(C)NC(C)(C)C1	28*	-4	-8	0	15	-5
CCCCCC#CCN1CCN(C23CC4CC(CC(C4)C2)C3)CC1	-20	-8	19	0	32	-15
COc1ccc(S(=O)(=O)N2CCOCC2)cc1NC(=O)c1ccc2c(c1)OCO2	-8	-2	1	2	-5	6
COc1ccccc1S(=O)(=O)N(C)C[C@@H]1Oc2cc(C#CCC(C)C)ccc2S(=O)(=O)N([C@H](C)CO)C[C@@H]1C	34*	-2	-11	0	-3	1
O=C(NC(=S)NNC(=O)c1cccs1)c1ccc(Br)o1	-6	33*	0	14	-16	-4
CCOC(=O)N1CCN(C(=O)c2[nH]c(C(F)(F)F)nc2-c2ccccc2)CC1	-15	9	9	0	-24	8
CCOC(=O)c1ccc(Nc2sc(C(=O)c3cccc([N+](=O)[O-])c3)c(N)c2C#N)cc1	4	4	-10	13	0	7
CC1(C)C(=O)Nc2ccccc2N1C(=O)COC(=O)c1cc(S(C)(=O)=O)ccc1Cl	-13	-1	-10	2	-5	6
Oc1ccc(Nc2nnc(-c3ccc(O)cc3)c3ccccc23)cc1	-1	-8	-13	0	36*	-22
COc1ccc(N2C(=O)CSC23C(=O)N2CCCc4cccc3c42)cc1 (stereo not drawn)	-7	-6	9	1	85*	-26
O=C(OCCN1CCCCC1)C1(c2ccccc2)CCCC1	-2	-15	5	2	100*	-38
O=C(C1CCN(S(=O)(=O)c2cccc3nsnc23)CC1)N1CC=C(c2ccccc2)CC1	9	0	-8	4	14	-8
CN(C)S(=O)(=O)c1ccc(-c2csc(N/N=C/c3ccc(O)cc3)n2)cc1	16	-1	-10	7	37*	-12
CCOc1ncccc1C(=O)NCCc1ccc(Cl)cc1	-8	-3	11	1	-2	6
CC(O)CSc1nc2c(c(=O)n(C)c(=O)n2C)n1CCCc1ccccc1 (stereo not drawn)	2	0	20	1	-29	24*
